Seven molecules from PubChem BioAssay (NCATS) can be followed below.

Assay [1] has as its target Peroxisome proliferator-activated receptor alpha (Homo sapiens) (UniProt Q07869). Nature of the assay: qHTS assay for small molecule agonists of the peroxisome proliferator-activated receptor alpha (PPARalpha) signaling pathway (AID 651778). Note: % of control where 0% means no effect. As to conditions: PathHunter PPARalpha complementation, chemiluminescence, 6 h; stronger effect = higher value. The method in brief: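 Enzyme-fragment complementation assay in which ligand-bound PPARalpha translocates and forms an active enzyme that generates chemiluminescence. Cells were plated overnight, exposed to compound for 6 hr at 37 C, and then given detection reagent for 60 min at room temperature.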
For orientation: In qHTS, concentration-response curves come from the screen itself.

A short description of assay [2]: qHTS assay for small molecule agonists of the antioxidant response element (ARE) signaling pathway measured by Nrf2-dependant transcriptional activity (AID 720636; active = well fitted curve in the direction sought with a large enough effect in the repeat runs; an effect the other way counts as inactive or inconclusive; note: % of control where 0% means no effect). To be noted: ARE-luc HepG2, Nrf2 luciferase reporter, 16 h; series mostly up to 92.4 µM. The method in brief: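 Nrf2-dependent transcription read as ONE-Glo luciferase signal from ARE-luc HepG2 reporter cells after 16 hr compound treatment at 37 C, 5% CO2, in assay medium with 1% dialyzed FBS.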

The nature of assay [3]: qHTS assay for small molecule agonists of the antioxidant response element (ARE) signaling pathway measured by Nrf2-dependant transcriptional activity - cell viability counter screen (AID 720653; active = well fitted curve in the direction sought with a large enough effect in the repeat runs; an effect the other way counts as inactive or inconclusive; note: % is set by controls: 0 for no effect and ±100 for the full control effect). As to conditions: ARE-bla HepG2 viability, CellTiter-Glo ATP luminescence, 16 h; max response: stronger effect = lower value. The method in brief:
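ARE-bla HepG2 cells treated with compounds for 16 h at 37C; this counter screen measures viability as intracellular ATP by CellTiter-Glo luminescence after 30 min at room temperature.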

Assay [4] is described as follows: qHTS Assay for Identifying Gametocytocidal Compounds (AID 743244).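 Note: % is set by controls: 0 for no effect and ±100 for the full control effect; actives lower the fluorescent signal which means gametocytes are killed.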 As to conditions: P. falciparum 3D7 stage III-V gametocytes, alamarBlue, 72 h; max response: stronger effect = lower value. An outline of the steps:
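Stage III–V gametocytes of P. falciparum 3D7 were seeded at 20,000 cells/well onto pre-dispensed compounds. After 72 h, 37 °C, 5% CO2, alamarBlue was added for another 24 h.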

Assay [5] can be described thus: qHTS assay for cell viability of HEK293 cells (AID 743288). Note: % is set by controls: 0 for no effect and ±100 for the full control effect; nearly all actives have a fitted effect of over 50% in size. To be noted: ATP luminescence (CellTiter-Glo), 18 h; max response: stronger effect = lower value. The method in brief: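 Parental HEK293 cells were seeded at 2,000 cells/well, rested at least 5 h at 37 C, then exposed to compounds in DMSO for 18 h at 37 C. Viability was read as ATP-dependent luciferase luminescence after 30 min at room temperature.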

The nature of assay [6]: qHTS assay for cell viability of the p53RE-bla HCT-116 cell line (AID 743292). Note: % is set by controls: 0 for no effect and ±100 for the full control effect; nearly all actives have a fitted effect of over 55% in size. As to conditions: p53RE-bla HCT-116 viability, ATP luminescence, 16 h; series mostly up to 95 µM. The method in brief:
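ATP-based luminescent viability (CellTiter-Glo, 30 min RT) after 16 h compound treatment at 37 C of p53RE-bla HCT-116 cells, seeded at 4,000 cells/well and rested 5 h before dosing.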

The nature of assay [7]: qHTS profiling of the MIPE4 collection as inhibitors of Plasmodium falciparum (3D7) proliferation (AID 743344; call rule not given here;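 note: scaled between DMSO vehicle wells and 0.29 µM artemisinin as full inhibition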). As to conditions: P. falciparum 3D7 in erythrocytes, SYBR Green DNA fluorescence, 72 h; at 28.5 µM (top of the series) unless noted. The method in brief:
(§1)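 Erythrocytes infected with P. falciparum (0.3% parasitemia, 2.5% hematocrit) incubated with compounds 72 h at 37 C, 5% CO2. Lysis with saponin/Triton buffer containing SYBR Green I, overnight at room temperature in the dark; DNA fluorescence (485/535 nm) normalised to 0.29 uM artemisinin and DMSO.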

In assay [8] the target is Arylsulfatase A (Homo sapiens) (UniProt P15289). Nature of the assay: qHTS screen for enhancers of Arylsulfatase A (ASA1): LOPAC Validation Assay (AID 720538). To be noted: ASA enzyme activity, LOPAC qHTS enhancer assay; series mostly up to 57.5 µM. The method in brief:
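SV40-transformed skin fibroblasts from an MLD patient (ASA-I179S) were treated with compounds for 48h at 37 degree C, then lysed with 0.5mM pNCS final substrate for 14h at room temperature; NaOH stop, fluorescence read (Ex=525 nm; Em=598 nm).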

Assay [9] in a line: qHTS for compounds that reverse cellular toxicity of Amyloid beta (A-beta) peptide in yeast: LOPAC Validation Assay (AID 720559).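 Note: plate controls were DMSO for no effect and equimolar ferric chloride plus clioquinol rescue for full effect.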 To be noted: yeast expressing A-beta; series mostly up to 46.1 µM. The method in brief: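 Yeast cells expressing toxic A-beta were combined with pinned compounds in growth medium and incubated 48 hr at 30 C. Growth was read as absorbance at 600 nm and normalized to DMSO and to an equimolar FeCl3/clioquinol positive control.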

A short description of assay [10]: qHTS for Activators of Parkin Expression: LOPAC Validation Assay (NLuc Reporter) (AID 720572;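 note: 0% = DMSO and 100% = positive control compound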). As to conditions: Parkin promoter NanoLuc reporter cells, luminescence, percent of positive control, DMSO as zero; series mostly up to 46.1 µM. An outline of the steps: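 Neuronal cells with a Parkin promoter-driven FLuc/NLuc coincidence reporter were treated 24 h at 37 C in 7-point dose response (LOPAC). NLuc luminescence read after FLuc; signals normalized to DMSO and positive control (100%).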

A short description of assay [11]: qHTS for Activators of Parkin Expression: LOPAC Validation Assay (FLuc Reporter) (AID 720573;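 note: 0% = DMSO and 100% = positive control compounds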). As to conditions: Cell line, PRKN promoter firefly luciferase reporter; series mostly up to 46.1 µM. The method in brief:
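Neuronal cell line stably carrying FLuc/NLuc coincidence reporter under Parkin promoter; cells plated 24 h, then compounds added in 7-point dose response for 24 h at 37 C. FLuc luminescence read; normalized to DMSO and positive control (100%).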

Assay [12] deals with T1, Hexokinase-4 (Homo sapiens) + Glucokinase regulatory protein (Homo sapiens) (UniProt P35557+Q14397). Kind of assay: qHTS assay for inhibitors of recombinant human GCK-GKRP interaction: Diaphorase-coupled assay (AID 743205). To be noted: G6PDH/diaphorase resorufin fluorescence; series mostly up to 57.5 µM. An outline of the steps: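 GST-GCK (10 nM) with FLAG-GKRP (10 nM), 5 mM glucose and 0.4 mM ATP in pH 7.6 Hepes; compounds preincubated 20 min with substrate. G6PDH/diaphorase coupling converts resazurin to resorufin, read kinetically (ex 525/em 590 nm) for 30 min.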
T1 sequence (P35557 whole entry, looked up): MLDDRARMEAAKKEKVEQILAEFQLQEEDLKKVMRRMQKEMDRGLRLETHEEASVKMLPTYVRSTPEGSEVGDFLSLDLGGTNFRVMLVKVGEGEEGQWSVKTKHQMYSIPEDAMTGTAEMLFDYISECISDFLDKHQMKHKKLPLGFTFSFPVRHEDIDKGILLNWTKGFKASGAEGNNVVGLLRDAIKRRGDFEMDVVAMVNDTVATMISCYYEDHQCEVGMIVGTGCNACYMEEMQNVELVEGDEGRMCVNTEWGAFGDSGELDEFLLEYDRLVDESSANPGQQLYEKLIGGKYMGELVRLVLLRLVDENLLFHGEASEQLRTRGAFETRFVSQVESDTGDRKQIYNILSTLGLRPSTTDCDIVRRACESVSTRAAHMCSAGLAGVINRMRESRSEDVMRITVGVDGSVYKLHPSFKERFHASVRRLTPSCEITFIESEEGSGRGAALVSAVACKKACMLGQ
T1 sequence (Q14397 whole entry, looked up): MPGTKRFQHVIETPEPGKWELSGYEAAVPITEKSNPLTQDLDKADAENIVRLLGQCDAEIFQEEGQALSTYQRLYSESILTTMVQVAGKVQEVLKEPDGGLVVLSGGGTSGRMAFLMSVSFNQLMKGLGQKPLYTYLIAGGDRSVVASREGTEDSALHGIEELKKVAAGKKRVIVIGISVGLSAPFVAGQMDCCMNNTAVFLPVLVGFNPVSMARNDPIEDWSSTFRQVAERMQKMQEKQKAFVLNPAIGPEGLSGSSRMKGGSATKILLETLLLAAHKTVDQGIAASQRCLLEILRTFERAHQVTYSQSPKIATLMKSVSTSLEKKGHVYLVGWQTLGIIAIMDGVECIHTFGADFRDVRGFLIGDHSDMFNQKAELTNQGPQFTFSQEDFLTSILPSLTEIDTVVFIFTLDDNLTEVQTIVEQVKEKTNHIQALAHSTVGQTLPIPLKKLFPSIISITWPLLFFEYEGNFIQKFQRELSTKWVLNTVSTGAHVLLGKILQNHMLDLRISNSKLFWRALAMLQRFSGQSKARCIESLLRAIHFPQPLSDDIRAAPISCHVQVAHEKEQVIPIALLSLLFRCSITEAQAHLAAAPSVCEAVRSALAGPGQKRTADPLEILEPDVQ

The target in assay [13] is T1, Hexokinase-4 (Homo sapiens) + Glucokinase regulatory protein (Homo sapiens). Kind of assay: qHTS assay for inhibitors of recombinant human GCK-GKRP interaction: ADP-Glo assay (AID 743206).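 Note: plate controls were DMSO plus enzyme for no effect and no enzyme for full effect.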 As to conditions: ADP-Glo luminescence, 60 min, 0% = vehicle-only wells with enzyme present; series mostly up to 76.9 µM. An outline of the steps:
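GST-GCK and FLAG-GKRP (15 nM each in the dispensed mix, with 2 uM S6P) react with 0.4 mM ATP and 5 mM glucose (final) in Hepes pH 7.6 for 60 min at room temperature. ADP is measured by ADP-Glo luminescence.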

For assay [14] the target is unchanged. Kind of assay: qHTS assay for inhibitors of recombinant human GCK-GKRP interaction: HTRF assay (AID 743207).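 Note: 0% = DMSO with GCK present and -100% = DMSO wells lacking GCK.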 As to conditions: recombinant GCK-GKRP HTRF binding, 60 min, with sorbitol-6-phosphate; series mostly up to 57.5 µM. The method in brief:
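GST-GCK and FLAG-GKRP (5 nM each) were combined with 2 uM S6P in pH 7.1 Hepes/MgCl2/KCl/DTT buffer, then compound and anti-FLAG XL665/anti-GST K antibodies were added. After 60 min at room temperature, HTRF 665/615 nm emission was read.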

For assay [15], the target named is Tyrosine-protein kinase Yes (Homo sapiens) (UniProt P07947). Kind of assay: qHTS for small molecule inhibitors of Yes1 kinase: Primary Screen (AID 686947). Note: nearly all actives have a fitted effect of over 60% in size. Note: potency is the fitted concentration of half-maximal effect. As to conditions: Yes1 kinase biochemical qHTS inhibition; series mostly up to 76.9 µM. The method in brief: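 Yes1 (4 nM) preincubated 20 min with compound, then 60 min room-temperature reaction with 0.1 mM ATP and 0.3 mg/mL poly(E4Y) in pH 7.5 Tris, 10 mM MgCl2. ADP measured by ADP-Glo luminescence, normalised to enzyme/no-enzyme controls.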
Chain of Tyrosine-protein kinase Yes (Homo sapiens) (P07947 whole entry, looked up): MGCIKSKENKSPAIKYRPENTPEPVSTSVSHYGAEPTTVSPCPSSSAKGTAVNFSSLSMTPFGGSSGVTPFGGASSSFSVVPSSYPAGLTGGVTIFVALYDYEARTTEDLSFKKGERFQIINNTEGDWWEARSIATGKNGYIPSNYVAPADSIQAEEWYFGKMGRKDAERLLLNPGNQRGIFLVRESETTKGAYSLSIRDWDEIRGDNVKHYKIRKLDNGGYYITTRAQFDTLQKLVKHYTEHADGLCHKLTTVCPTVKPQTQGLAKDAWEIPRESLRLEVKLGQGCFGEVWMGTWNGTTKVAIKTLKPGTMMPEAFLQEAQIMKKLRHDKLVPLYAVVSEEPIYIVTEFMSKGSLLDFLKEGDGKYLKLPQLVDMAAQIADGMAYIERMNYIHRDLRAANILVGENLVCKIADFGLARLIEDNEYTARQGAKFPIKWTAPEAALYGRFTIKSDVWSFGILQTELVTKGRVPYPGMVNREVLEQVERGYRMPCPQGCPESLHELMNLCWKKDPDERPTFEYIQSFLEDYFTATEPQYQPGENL

Assay [16] can be described thus: qHTS profiling for inhibitors of Plasmodium falciparum (3D7) proliferation (AID 743322; call rule not given here;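 note: infected erythrocytes exposed to compound for 72 h before lysis; 100% = DMSO vehicle wells and 0% = 0.29 µM artemisinin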). To be noted: P. falciparum 3D7 proliferation; at 28.7 µM (top of the series) unless noted. An outline of the steps:
as §1

Assay [17] can be described thus: qHTS profiling for inhibitors of Plasmodium falciparum (DD2) proliferation (AID 743323; call rule not given here). As to conditions: lower = more inhibition; at 28.7 µM (top of the series) unless noted. An outline of the steps: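 SYBR Green fluorescence (ex 485, em 535 nm) of lysed cultures gives parasite DNA content; wells normalized to artemisinin (0.29 uM) and DMSO controls. Infected red cells: 0.3% parasitemia, 2.5% hematocrit, 72 h, 37 C.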

Molecules are shown by their SMILES. Values joined by “and” are separate entries in the source; they are usually repeats but may differ in a detail not shown here. Equal values may be shown once. Inconclusive results are not listed. Active and inactive are the calls of the source. Unless noted, calls come from the whole dose curve; as a rule, active = well fitted curve in the direction sought with a large enough effect; inconclusive = small, poorly fitted or top-dose-only effect, or another doubt; inactive = no such curve, though single readings can be large; an effect the other way counts as inactive or inconclusive.

Chain of Arylsulfatase A (Homo sapiens) (P15289 whole entry, looked up): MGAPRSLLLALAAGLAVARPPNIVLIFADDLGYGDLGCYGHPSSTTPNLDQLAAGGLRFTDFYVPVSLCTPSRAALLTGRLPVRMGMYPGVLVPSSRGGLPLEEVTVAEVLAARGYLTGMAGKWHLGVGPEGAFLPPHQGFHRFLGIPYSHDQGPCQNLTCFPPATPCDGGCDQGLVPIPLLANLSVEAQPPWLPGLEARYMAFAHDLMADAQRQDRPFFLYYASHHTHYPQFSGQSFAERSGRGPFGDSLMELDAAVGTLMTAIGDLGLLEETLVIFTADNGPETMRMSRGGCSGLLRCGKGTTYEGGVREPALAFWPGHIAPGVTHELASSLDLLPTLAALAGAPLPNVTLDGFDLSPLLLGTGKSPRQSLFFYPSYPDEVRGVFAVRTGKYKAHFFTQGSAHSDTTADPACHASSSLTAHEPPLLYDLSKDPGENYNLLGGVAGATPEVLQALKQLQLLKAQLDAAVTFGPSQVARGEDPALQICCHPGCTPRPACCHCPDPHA
Chain of Peroxisome proliferator-activated receptor alpha (Homo sapiens) (Q07869 whole entry, looked up, the tested form may be a part): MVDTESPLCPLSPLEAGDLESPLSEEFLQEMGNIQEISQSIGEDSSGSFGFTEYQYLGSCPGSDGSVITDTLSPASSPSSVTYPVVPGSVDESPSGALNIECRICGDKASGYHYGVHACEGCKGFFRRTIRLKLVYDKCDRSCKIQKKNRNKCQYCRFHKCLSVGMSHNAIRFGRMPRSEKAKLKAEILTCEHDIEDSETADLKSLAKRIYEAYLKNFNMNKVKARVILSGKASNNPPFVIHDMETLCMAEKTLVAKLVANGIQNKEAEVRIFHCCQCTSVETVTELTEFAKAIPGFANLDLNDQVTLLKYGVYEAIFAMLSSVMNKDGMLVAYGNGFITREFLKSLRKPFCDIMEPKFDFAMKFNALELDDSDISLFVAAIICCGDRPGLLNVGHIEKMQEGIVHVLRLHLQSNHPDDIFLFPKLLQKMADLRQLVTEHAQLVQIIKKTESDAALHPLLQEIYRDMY

Consider `COc1cc(OC)c(C(=O)CCCN2CCCC2)c(OC)c1`, for which the max response in assay [1] was -0.755% (inactive); in [3], -3.27% (inactive); in assay [4], 4.14% (inactive); in assay [5], -5.06% (inactive). For the same molecule, the Potency entry in assay [2] and in assay [6] was “inactive” each time. Further, in assay [7], the parasite growth, % of DMSO control turned out to be 90.8%.
With `CC1(C)C(=O)N(CCN2CCC(C(=O)c3ccc(F)cc3)CC2)c2ccccc21`, the Potency entry in assay [8] and in assay [11] was “inactive” throughout. Besides, the outcome in assay [9], in assay [10], in assay [12], in [13] and in assay [14] was inactive. Besides, in assay [4], the max response is 6.71% (inactive). Moreover, the parasite growth, % of DMSO control in assay [7] is 49%.
`COc1ccccc1N1CCN(CCN(C(=O)C2CCCCC2)c2ccccn2)CC1`: the Potency result in assay [8] and in assay [11] was “inactive” each time. Moreover, the call in [9], in [10], in assay [12], in assay [13] and in assay [14] was inactive. The max response in [4] was 6.13% (inactive). The molecule further displayed a parasite growth, % of DMSO control in assay [7] of 57.8%.
In the case of `Nc1nc(Cl)nc2c1ncn2[C@H]1C[C@H](O)[C@@H](CO)O1`, the max response in assay [1] is -0.979% (inactive); in assay [3], -12.8% (inactive); in [4] it was 30.7% (inactive) and 5.06% (inactive); in assay [5] it was -15% (inactive). In addition, the Potency in assay [15] was 79.3 µM (active). In addition, the Potency entry in assay [2] and in assay [6] was “inactive” each time. The molecule further gave a remaining parasite growth % (stronger effect = lower value) in [16] of 83.8% [at 57.5 µM]. The molecule also had an activity, percent of control in assay [17] of 93.6% [at 57.5 µM]. The molecule further displayed a parasite growth, % of DMSO control in assay [7] of 102%.
As to `CCCCC(CC)COC(=O)C(C#N)=C(c1ccccc1)c1ccccc1` (stereo not drawn), the max response was -1.78% (inactive) in assay [1], -8.35% (inactive) in [3], 17.2% (inactive) in assay [4] and -27.9% (inactive) in assay [5]. Moreover, the Potency entry in [2] and in assay [6] was “inactive” in each case. This molecule also displayed a parasite growth, % of DMSO control in assay [7] of 9.47%.
On to `O=C(NOCC1CC1)c1ccc(F)c(F)c1Nc1ccc(I)cc1Cl`, for which, in [15], the Potency result is “inactive”. The parasite growth, % of DMSO control in [7] was 24.6%.
Turning to `CN(C)CCCC1(c2ccc(F)cc2)OCc2cc(C#N)ccc21` (stereo not drawn), the Potency result in assay [8] and in [11] was “inactive” throughout. The outcome in assay [9], in [10], in assay [12], in assay [13] and in [14] was inactive. The max response in [4] was 7.27% (inactive). Also, the parasite growth, % of DMSO control in [7] came to 95.4%.
